Whole data set: some 16,000 sequences, median “rpm ratio (pull-down/input)” near 0.94, cut for the highest 2% near 1.7. What follows is part of a selection rich in the highest values, with near analogues and random picks from the rest.
Molecular target: T1, MBP-FoxP1dN (Mus musculus, UniProt P58462 326-579)
T1 sequence: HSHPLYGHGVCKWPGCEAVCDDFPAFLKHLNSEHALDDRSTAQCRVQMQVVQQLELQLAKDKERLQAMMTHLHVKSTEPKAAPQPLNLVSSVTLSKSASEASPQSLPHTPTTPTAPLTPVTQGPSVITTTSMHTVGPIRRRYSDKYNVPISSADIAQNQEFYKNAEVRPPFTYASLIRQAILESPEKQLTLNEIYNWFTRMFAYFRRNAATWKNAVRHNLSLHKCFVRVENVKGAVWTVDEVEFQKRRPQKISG
Test: PD-seq (MBP pull-down with sequencing); 20 mM Tris-HCl pH 7.5, 100 mM NaCl, 1.5 mM MgCl2, 0.4 uM protein, 0.1 uM dsDNA library, 30 min, room temperature, amylose pull-down; high values mean tight binding
Conditions: protein: recombinant; tags: His6-MBP; chain copies: 2; dsDNA, one strand shown
Procedure, shortened: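 His6-MBP-tagged mouse FoxP3 or FoxP1 fragment lacking the N-terminus, expressed in E. coli, was mixed at 0.4 µM with 0.1 µM Klenow-filled double-stranded degenerate DNA library. Incubation was 30 min at room temperature in Tris pH 7.5 buffer with NaCl and MgCl2. Complexes were caught on amylose resin and washed three times; DNA was released with proteinase K, PCR-barcoded and Illumina-sequenced. Binding is reads-per-million enrichment, pull-down over input, with replicates pooled.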

Row | Sequence | binding signal
1 | GATGATTGTTCTCCCAGCTGATGAATTTATCAGATCGAGTAAACAAATTTTCCTAATCTTTCTGTTCAAGCGCCATCTAC | 1.03 RPM ratio (pull-down/input)
2 | GATGATTGTTCTCCCAGCTGATGAATTTCTAGCATCGAGTAAACAAATTTTCCTAATCTTTCTGTTCAAGCGCCATCTAC | 1.06 RPM ratio (pull-down/input)
3 | GATGATTGTTCTCCCAGCTGATGAATTTTTTATATCGAGTAAACAAATTTTCCTAATCTTTCTGTTCAAGCGCCATCTAC | 1.08 RPM ratio (pull-down/input)
4 | GATGATTGTTCTCCCAGCTGATGAATTGTTTTTATCGAGTAAACAAATTTTCCTAATCTTTCTGTTCAAGCGCCATCTAC | 2.19 RPM ratio (pull-down/input)
5 | GATGATTGTTCTCCCAGCTGATGAATTATTGATGTCGAGTAAACAAATTTTCCTAATCTTTCTGTTCAAGCGCCATCTAC | 1.85 RPM ratio (pull-down/input)
6 | GATGATTGTTCTCCCAGCTGATGAATTTACTAAATCGAGTAAACAAATTTTCCTAATCTTTCTGTTCAAGCGCCATCTAC | 1.72 RPM ratio (pull-down/input)
7 | GATGATTGTTCTCCCAGCTGATGAATTTTCGCGATCGAGTAAACAAATTTTCCTAATCTTTCTGTTCAAGCGCCATCTAC | 0.884 RPM ratio (pull-down/input)
8 | GATGATTGTTCTCCCAGCTGATGAATTTACGATCTCGAGTAAACAAATTTTCCTAATCTTTCTGTTCAAGCGCCATCTAC | 1.15 RPM ratio (pull-down/input)
9 | GATGATTGTTCTCCCAGCTGATGAATTACATTTATCGAGTAAACAAATTTTCCTAATCTTTCTGTTCAAGCGCCATCTAC | 1.52 RPM ratio (pull-down/input)
10 | GATGATTGTTCTCCCAGCTGATGAATTGAGATCATCGAGTAAACAAATTTTCCTAATCTTTCTGTTCAAGCGCCATCTAC | 0.904 RPM ratio (pull-down/input)
11 | GATGATTGTTCTCCCAGCTGATGAATTTGTAAGATCGAGTAAACAAATTTTCCTAATCTTTCTGTTCAAGCGCCATCTAC | 1.09 RPM ratio (pull-down/input)
12 | GATGATTGTTCTCCCAGCTGATGAATTTGTAAAATCGAGTAAACAAATTTTCCTAATCTTTCTGTTCAAGCGCCATCTAC | 1.24 RPM ratio (pull-down/input)
13 | GATGATTGTTCTCCCAGCTGATGAATTTATCTAATCGAGTAAACAAATTTTCCTAATCTTTCTGTTCAAGCGCCATCTAC | 1.32 RPM ratio (pull-down/input)
14 | GATGATTGTTCTCCCAGCTGATGAATTAACAATATCGAGTAAACAAATTTTCCTAATCTTTCTGTTCAAGCGCCATCTAC | 1.87 RPM ratio (pull-down/input)
15 | GATGATTGTTCTCCCAGCTGATGAATTACTTCGATCGAGTAAACAAATTTTCCTAATCTTTCTGTTCAAGCGCCATCTAC | 1.01 RPM ratio (pull-down/input)
16 | GATGATTGTTCTCCCAGCTGATGAATTCACTCCCTCGAGTAAACAAATTTTCCTAATCTTTCTGTTCAAGCGCCATCTAC | 0.792 RPM ratio (pull-down/input)
17 | GATGATTGTTCTCCCAGCTGATGAATTTGCTCCCTCGAGTAAACAAATTTTCCTAATCTTTCTGTTCAAGCGCCATCTAC | 0.995 RPM ratio (pull-down/input)
18 | GATGATTGTTCTCCCAGCTGATGAATTGTAATTGTCGAGTAAACAAATTTTCCTAATCTTTCTGTTCAAGCGCCATCTAC | 1.39 RPM ratio (pull-down/input)

Row | Sequence | binding signal
19 | GATGATTGTTCTCCCAGCTGATGAATTAGTATTTTCGAGTAAACAAATTTTCCTAATCTTTCTGTTCAAGCGCCATCTAC | 2.28 RPM ratio (pull-down/input)
20 | GATGATTGTTCTCCCAGCTGATGAATTTAGTGAATCGAGTAAACAAATTTTCCTAATCTTTCTGTTCAAGCGCCATCTAC | 0.958 RPM ratio (pull-down/input)
21 | GATGATTGTTCTCCCAGCTGATGAATTGCAACAATCGAGTAAACAAATTTTCCTAATCTTTCTGTTCAAGCGCCATCTAC | 1.91 RPM ratio (pull-down/input)
22 | GATGATTGTTCTCCCAGCTGATGAATTTTTATGTTCGAGTAAACAAATTTTCCTAATCTTTCTGTTCAAGCGCCATCTAC | 1.37 RPM ratio (pull-down/input)
23 | GATGATTGTTCTCCCAGCTGATGAATTATCCCTGTCGAGTAAACAAATTTTCCTAATCTTTCTGTTCAAGCGCCATCTAC | 0.907 RPM ratio (pull-down/input)
24 | GATGATTGTTCTCCCAGCTGATGAATTGCATCTATCGAGTAAACAAATTTTCCTAATCTTTCTGTTCAAGCGCCATCTAC | 1.75 RPM ratio (pull-down/input)
25 | GATGATTGTTCTCCCAGCTGATGAATTATTTGTATCGAGTAAACAAATTTTCCTAATCTTTCTGTTCAAGCGCCATCTAC | 2 RPM ratio (pull-down/input)
26 | GATGATTGTTCTCCCAGCTGATGAATTCTTTGTCTCGAGTAAACAAATTTTCCTAATCTTTCTGTTCAAGCGCCATCTAC | 0.931 RPM ratio (pull-down/input)
27 | GATGATTGTTCTCCCAGCTGATGAATTTACATCCTCGAGTAAACAAATTTTCCTAATCTTTCTGTTCAAGCGCCATCTAC | 1.26 RPM ratio (pull-down/input)
28 | GATGATTGTTCTCCCAGCTGATGAATTATTGCTTTCGAGTAAACAAATTTTCCTAATCTTTCTGTTCAAGCGCCATCTAC | 1.74 RPM ratio (pull-down/input)
29 | GATGATTGTTCTCCCAGCTGATGAATTAACAACATCGAGTAAACAAATTTTCCTAATCTTTCTGTTCAAGCGCCATCTAC | 2.17 RPM ratio (pull-down/input)
30 | GATGATTGTTCTCCCAGCTGATGAATTCGTCCTATCGAGTAAACAAATTTTCCTAATCTTTCTGTTCAAGCGCCATCTAC | 0.835 RPM ratio (pull-down/input)
31 | GATGATTGTTCTCCCAGCTGATGAATTATGATGATCGAGTAAACAAATTTTCCTAATCTTTCTGTTCAAGCGCCATCTAC | 1.15 RPM ratio (pull-down/input)
32 | GATGATTGTTCTCCCAGCTGATGAATTAAAAACATCGAGTAAACAAATTTTCCTAATCTTTCTGTTCAAGCGCCATCTAC | 2.08 RPM ratio (pull-down/input)
33 | GATGATTGTTCTCCCAGCTGATGAATTGTTTTGTTCGAGTAAACAAATTTTCCTAATCTTTCTGTTCAAGCGCCATCTAC | 1.97 RPM ratio (pull-down/input)
34 | GATGATTGTTCTCCCAGCTGATGAATTTCTGCAATCGAGTAAACAAATTTTCCTAATCTTTCTGTTCAAGCGCCATCTAC | 1.1 RPM ratio (pull-down/input)
35 | GATGATTGTTCTCCCAGCTGATGAATTGGAAGGCTCGAGTAAACAAATTTTCCTAATCTTTCTGTTCAAGCGCCATCTAC | 0.76 RPM ratio (pull-down/input)

— paper PMC12820563, “FoxP3 forms a head-to-head dimer in vivo and stabilizes its multimerization on adjacent microsatellites”
